Compound activity as filed in PubChem BioAssay.
ADAM17 inh – inhibitors of human ADAM17; P78536; recombinant ADAM17, EDANS/DABCYL FRET peptide cleavage; inhibition, % at 6.95 µM; actives 0.83% (n = 370,000); AID 720648;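 active = inhibition above the mean of compounds lying between control limits plus 3 SD, set per campaign, cut at about 8.5% in these data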;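 also: 0% = DMSO-only wells as the low control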
GC-B act – GC-B (human) receptor activation; actives 0.11% (n = 370,000); activation, % at 10 µM; P20594; HEK293-GC-B cells, CNP EC30, cGMP TR-FRET; 0% at EC30 CNP, 100% saturating CNP;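 active = activation at 10 µM reaching about 35% in either raw or pattern-adjusted values, limit read from the data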
GC-A act – GC-A (human) enzyme activation | actives 0.14% (n = 370,000) | activation, % at 10 µM | HEK293 GC-A cells, cGMP TR-FRET, EC30 ANP; 0% at EC30 ANP, 100% saturating ANP | P16066; in the data active = activation above about 40%
FAS TE block – FAS thioesterase (human) inhibition; recombinant FAS-TE, OMFH fluorogenic substrate, fluorescence endpoint; inhibition, % at 15 µM; actives 0.67% (n = 360,000); AID 602261;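 active = compounds whose normalised, plate-corrected inhibition of enzyme fluorescence in the single-dose primary screen is 50% or more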;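 also: 0% = DMSO with enzyme and 100% = substrate without enzyme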
ADAM10 inh – inhibitors of human ADAM10 | O14672 | recombinant ADAM10, EDANS/DABCYL FRET peptide cleavage, 3 h | inhibition, % at 7 µM | actives 0.62% (n = 370,000) | AID 720582;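 active = inhibition above a per-campaign cutoff equal to the mean of compounds falling between control-based bounds plus 3 SD, cut at about 20% in these data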;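 also: 0% = DMSO wells while the 100% control is not disclosed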
Target sequence (O14672 214-748 limits assumed): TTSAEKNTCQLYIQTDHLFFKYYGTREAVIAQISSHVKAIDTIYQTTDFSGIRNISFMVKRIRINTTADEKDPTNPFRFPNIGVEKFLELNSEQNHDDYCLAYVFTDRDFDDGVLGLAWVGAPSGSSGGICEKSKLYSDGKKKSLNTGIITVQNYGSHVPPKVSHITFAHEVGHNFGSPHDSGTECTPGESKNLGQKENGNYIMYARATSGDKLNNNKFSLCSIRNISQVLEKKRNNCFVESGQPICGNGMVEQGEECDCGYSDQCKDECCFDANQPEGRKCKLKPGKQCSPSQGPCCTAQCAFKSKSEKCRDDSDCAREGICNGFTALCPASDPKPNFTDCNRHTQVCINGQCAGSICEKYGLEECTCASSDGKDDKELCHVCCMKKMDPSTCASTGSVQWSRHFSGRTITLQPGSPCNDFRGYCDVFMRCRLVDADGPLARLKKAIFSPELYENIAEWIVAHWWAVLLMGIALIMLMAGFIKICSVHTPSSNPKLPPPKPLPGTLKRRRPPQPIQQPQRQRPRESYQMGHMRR
ADAM10 confirm – confirmation of inhibitors of human ADAM10; AID 743208; shares compounds with ADAM10 inh; actives 1% (n = 2,100); inhibition, % at 6.95 µM; ADAM10 QFRET peptide cleavage, EDANS fluorescence;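 active = inhibition above about 20% chosen separately for each screening run, limit read from the data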;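 also: 0% = DMSO wells and 100% = marimastat wells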
ADAM17 counter – ADAM17 inhibition, counter-screen for ADAM10 exosite hits. ADAM17 QFRET peptide cleavage, EDANS fluorescence. actives 0.5% (n = 2,100). shares compounds with ADAM10 inh. inhibition, % at 6.95 µM;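 active = mean triplicate inhibition above the solvent-only control wells' mean plus 3 SD, cut at about 12% in these data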;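 also: 0% = DMSO wells and 100% = marimastat wells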
ADAM10 ctr – inhibits human ADAM10 in ADAM17 exosite counter-screen. shares compounds with ADAM17 inh. recombinant ADAM10, EDANS/DABCYL FRET peptide cleavage, 3 h. inhibition, % at 6.95 µM. actives 47% (n = 2,900). AID 743256;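 active = mean inhibition over the triplicate runs exceeds the activity threshold set in the earlier primary screen, cut at about 20% in these data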;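 also: 0% = DMSO wells and 100% = marimastat wells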
ADAM17 confirm – confirmation of inhibitors of human ADAM17; inhibition, % at 6.95 µM; actives 65% (n = 2,900); recombinant ADAM17, EDANS/DABCYL QFRET peptide cleavage; AID 743257; shares compounds with ADAM17 inh;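 active = mean inhibition across replicates above the hit cutoff set in the primary screen, cut at about 8.5% in these data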;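 also: 0% = DMSO wells and 100% = marimastat wells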
An asterisk follows results filed as active; . = no result given. Only some compounds are listed: those with a hit (about 2% of all), similar ones and a draw of the others.

SMILES | ADAM17 inh | GC-B act | GC-A act | FAS TE block | ADAM10 inh | ADAM10 confirm | ADAM17 counter | ADAM10 ctr | ADAM17 confirm
CC(C)(C)NC(=O)CSc1nc2ccc(NC(=O)CSc3nnnn3Cc3ccccc3)cc2s1 | 9.8* | 1 | -1 | 9 | 25* | 5 | 2 | 22* | 14*
Cc1ccnc(NC(=S)N2CCC(Nc3cccc(C(F)(F)F)c3)CC2)c1 | -1 | -10 | 2 | . | 5 | . | . | . | .
Cc1cc(Cl)ccc1OC(C)C(=O)N1CCCN(C(=O)C(C)Oc2ccc(Cl)cc2C)CC1 (centres undefined) | 15* | -19 | -17 | 26 | 26* | 5 | 1 | 29* | 18*
CC(C)C[C@H](NC(=O)c1nc[nH]c1C(=O)NCc1ccc(CNC(=O)OC(C)(C)C)cc1)C(=O)OC(C)(C)C | 16* | 2 | -4 | 18 | 24* | 8 | 2 | 52* | 25*
O=C(CSc1nnc(COc2ccccc2)n1-c1ccc(Cl)cc1)Nc1ccccc1-c1ccccc1 | 13* | -16 | -13 | . | 28* | 6 | 2 | 19 | 14*
CCN(CC)c1ccc(C(=O)NNC(=O)CCNC(=O)c2ccccc2)cc1 | 1 | 5 | 2 | -12 | -8 | . | . | . | .
COC(=O)[C@]12C[C@H](CC(=O)N3CCN(C(=O)c4ccco4)CC3)C(=O)N(Cc3ccc(Cl)cc3Cl)C1=C[C@H](COCc1ccccc1)O[C@@H]2C | 13* | 6 | -2 | . | 17 | . | . | 18 | 10*
Cc1cc(S(=O)(=O)N(Cc2ccc(F)cc2)CC2CCCO2)ccc1-n1cnnn1 (centres undefined) | -2 | -6 | -1 | 13 | -1 | . | . | . | .
O=C(Nc1ccc(Br)c(C(F)(F)F)c1)c1ccccc1 | 13* | -14 | -3 | 42 | 35* | 2 | 1 | 25* | 15*
CCCCCCCCN1C(=O)[C@@H](CC(=O)NCc2ccccc2)C[C@@]2(C(=O)OC)C1=C[C@H](C(C)C)O[C@@H]2C1CC1 | 3 | -6 | -1 | . | 14 | . | . | . | .
O=C(CSc1nnc(-c2ccncc2)n1-c1ccc(Cl)cc1)c1ccc(Cl)c(Cl)c1 | 2 | -10 | -11 | . | -3 | . | . | . | .
CC(=O)c1cccc(NC(=O)C2C(c3ccccc3)C2(Cl)Cl)c1 (centres undefined) | 2 | 0 | -3 | 14 | -2 | . | . | . | .
CC(C)(C)c1ccc(S(=O)(=O)N2CCC(C(=O)NCc3cccs3)CC2)cc1 | -5 | 4 | 2 | . | -5 | . | . | . | .
COc1ccc(S(=O)(=O)N2CCc3ccccc32)cc1C(=O)Nc1ccc(C(N)=O)cc1 | -3 | 4 | -4 | -2 | -13 | . | . | . | .
COc1ccc(N/N=C(/C(N)=O)C2=NC(C)(C)Cc3ccccc32)cc1 | 14* | 5 | 1 | 34 | 28* | 3 | 0 | 9 | 5
CCc1ccc(OCC(=O)N/N=C/c2cc([N+](=O)[O-])ccc2N2CCCCCC2)cc1 | -4 | 3 | -1 | 30 | -18 | . | . | . | .
O=C(Nc1cccc(Cl)c1)c1cc(S(=O)(=O)NCCc2ccc(Cl)cc2)ccc1F | 13* | 1 | -6 | 34 | 29* | 11 | 4 | 34* | 17*
COc1ccccc1NC(=O)c1c(Nc2ccccc2C)sc(C(=O)Nc2cccc(Cl)c2)c1N | 10* | 4 | -3 | 36 | 21* | 28* | 10 | 20 | 14*
CC(C)(C)OC(=O)[C@H](CCCCN)NC(=O)c1nc[nH]c1C(=O)NCCCCCN | 0 | 5 | 3 | -10 | 0 | . | . | . | .
COc1ccc(Cl)c(NC(=O)C/C(C)=N/NC(=O)CCc2ccccc2)c1 | 11* | 2 | -5 | 7 | 25* | 1 | 0 | -2 | 2
Cc1ccc(S(=O)(=O)N2C[C@H]3C(=O)C[C@@H](c4ccccc4)N(S(=O)(=O)c4ccc(C)cc4)[C@H]3C[C@H]2c2cccc3ccccc23)cc1 | 11* | 6 | 2 | 16 | 7 | . | . | 18 | 13*
Cc1nc(-c2ccc(F)cc2)c(CC(=O)N(C)CC(=O)Nc2ccc(Cl)c(C(F)(F)F)c2)s1 | 19* | -6 | -4 | 33 | 32* | 1 | 1 | 25* | 14*
Cc1ccc(NC(=O)c2cc(S(=O)(=O)NCCc3ccccc3)ccc2F)cc1Cl | 16* | -2 | 1 | 25 | 23* | 10 | 3 | 24* | 14*
Cc1ccc(NC(=O)COC(=O)C2(c3ccc(Cl)cc3)CCCC2)cc1 | 11* | 3 | -1 | 31 | 32* | 9 | 4 | 31* | 14*
COc1ccc(C(O)c2nc(-c3ccc4ccccc4c3)cs2)cc1 (centres undefined) | 20* | 0 | -5 | 20 | 42* | 6 | 3 | 21* | 14*
SMILES | ADAM17 inh | GC-B act | GC-A act | FAS TE block | ADAM10 inh | ADAM10 confirm | ADAM17 counter | ADAM10 ctr | ADAM17 confirm
COc1ccc(-n2c(Cc3cccs3)nnc2SCC(=O)Nc2ccc(OCc3ccccc3)cc2)cc1 | 11* | -8 | -4 | . | 21* | 12 | 4 | 25* | 16*
O=C(N1CCC(n2nc(-c3ccccc3)oc2=O)CC1)C1(c2ccccc2)CCCC1 | -2 | -5 | 3 | . | -1 | . | . | . | .
O=C(NS(=O)(=O)c1ccccc1[N+](=O)[O-])[C@H]1O[C@@H](n2ccc(=O)[nH]c2=O)[C@H](O)[C@@H]1O | -2 | -2 | 3 | . | -10 | . | . | . | .
Cc1ccc(NC(=S)NNC(=O)c2ccc(N3CCOCC3)c([N+](=O)[O-])c2)cc1Cl | 7 | 4 | 1 | 10 | 21* | 4 | 0 | . | .
C[C@@H](NC(=O)c1nc[nH]c1C(=O)NCc1ccc(CNC(=O)OC(C)(C)C)cc1)c1ccccc1 | 17* | 4 | 2 | 17 | 45* | 4 | 1 | 22* | 16*
CCOC1=C2CN(S(=O)(=O)c3ccccc3)[C@@H](c3ccccc3)C[C@H]2[C@H]2C(=O)N(c3ccccc3)C(=O)[C@H]2C1 | 0 | -6 | 0 | . | 13 | . | . | . | .
O=C(CN1CCN(S(=O)(=O)c2ccc(Br)cc2)CC1)N/N=C/c1ccc(Cl)c([N+](=O)[O-])c1 | 11* | -8 | -13 | 46 | 26* | 2 | 0 | 26* | 14*
CCn1nc([N+](=O)[O-])c(C(C#N)c2nc3cc(C(F)(F)F)ccc3s2)c(Cl)c1=O (centres undefined) | 11* | 5 | 1 | -33 | 28* | 5 | 3 | 23* | 14*
